In general, inhibition refers to the relative decrease from the control value, in per cent.

Experimental findings from PubChem BioAssay are described below.

A short description of assay [1]: inhibitors of TNFa-induced NFkB p65 translocation, primary screen, imaging, HUVEC, MLSMR starter and 10KST1 sets (AID 438;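 active = inhibition above 20% together with a positive visual image hit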;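 note: compound added about 3h40 before a 20 min TNFalpha stimulation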;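 for inhibition: signal is the nuclear over cytoplasmic p65 intensity ratio per well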). The note with it: HUVEC TNFa-induced p65 nuclear translocation; cell count: measured here: nuclei count (cytotoxicity indicator), at 2.08 µM; inhibition: at 2 µM, stronger effect = higher value, 0% TNFa-plus-vehicle, 100% no-TNFa wells.
A short description of assay [2]: reduction of polyQ htt aggregates in cells – imaging, exon1htt(103Q)mCFP cells, high-content imaging, primary screen (AID 483;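 active = visual image review flags a hit and inhibition of aggregation exceeds 20%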;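 note: compound exposure lasted 3 days before fixation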;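 for nuclei count: percent of the per-plate median nuclei count of sample wells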). The note with it: exon1htt(103Q)mCFP cell line, aggregate imaging, at 2 µM; inhibition of aggregation: stronger effect = higher value; nuclei count: measured here: cell count, toxicity.
Assay [3] can be described thus: endothelial E-selectin expression blockers – imaging, HUVEC, immunofluorescence, MLSMR starter and 10KST1 sets, primary screen (AID 487;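 active = visually confirmed hit in the image check and inhibition above 20%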;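 for inhibition: signal is fraction of cell area covered by stained E-selectin grains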;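 for nuclei count: 100% = median nuclei count of all wells on the same plate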). The note with it: HUVEC TNFalpha-induced E-selectin immunofluorescence imaging, at 2 µM; inhibition: stronger effect = higher value; nuclei count: measured here: cell number, toxicity.
The nature of assay [4]: Primary imaging screen for DUSP6 inhibitors that restore phospho-Erk in transfected HeLa cells, chemical complementation (AID 609;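 active = compounds giving at least 50% inhibition in the cell-based MKP-3 phosphatase rescue imaging test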;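 for inhibition: phospho-Erk level distribution per well compared with pooled transfected vehicle control wells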). Conditions: HeLa MKP-3 transfected, phospho-Erk imaging KS statistic, at 10 µM, cells stimulated with TPA for 15 min.
The target in assay [5] is Dual specificity protein phosphatase 6 (Homo sapiens) (UniProt Q16828). The assay is described as above. The note with it: HeLa MKP-3 transfected, phospho-Erk imaging KS statistic; at 10 µM; stronger effect = higher value; cells stimulated with TPA for 15 min.
In assay [6] the target is Voltage-gated potassium channel subunit beta-2 (Rattus norvegicus) (UniProt P62483). Description: inhibitors of rat Kvbeta2 reductase activity – biochemical, NADPH fluorescence, primary screen (AID 622;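 active = fluorescence slope higher than the sample average by over 3 SD, cut at about -0.22 in these data, passing the limit was not always enough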;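 note: slope of raw intensity against log time taken from 70 to 1610 s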). Conditions: recombinant KvBeta, 4-cyanobenzaldehyde reduction, at 10 µM, stronger effect = higher value.
Assay [7] has the same target. In words: enhancers of rat Kvbeta2 NADPH turnover – biochemical, NADPH fluorescence, primary screen (AID 623).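 Note: fluorescence intensity change per second fitted from 20 to 320 s.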 Conditions: Recombinant KvBeta, NADPH fluorescence decrease slope, 10 min; at 10 µM; stronger effect = lower value.
Assay [8] has as its target Alpha-2C adrenergic receptor (Homo sapiens) (UniProt P18825). Description: compounds altering alpha2C-coupled GIRK flux – cell-based, HEK293 alpha2C/GIRK1/2, thallium flux, primary screen (AID 624;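 active = fluorescence slope after compound addition differing from the mean of all screened samples at 99.7% confidence, in either direction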;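 note: slope of fluorescence ratio to pre-addition baseline per second over 15 to 24 s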). Conditions: thallium flux BTC fluorescence, at 10 µM, actives lie on both sides.
The nature of assay [9]: inhibitors of larval lipid processing in zebrafish, primary screen, whole organism, PED6 fluorescence, gall bladder and intestine (AID 686;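 active = a full or partial loss of lipid-probe fluorescence in the fish gall bladder, intestine or both, judged by eye; inactive = no fluorescence loss, or compound toxic to the fish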;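 note: larvae 5 to 7 days old with five fish per well; signal comes from phospholipase A2 cleavage of quenched PED6 carried via bile; overnight exposure to compound and PED6 before scoring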). The note with it: Zebrafish larvae PED6 lipid processing, fluorescence scoring; screened at 20 µM (by protocol).
Assay [10] in a line: loss of swimming-algae plug formation – whole organism, Chlamydomonas reinhardtii, WT vs cilia-less mutant, absorbance, 96-well, primary screen (AID 463189;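 active = inhibition at or above 50% relative to wild type and mutant plate controls; inactive = inhibition below 50%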;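 note: 0% = wild type cc124 cells in DMSO and 100% = ciliumless bld1 mutant cells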). Conditions: Chlamydomonas reinhardtii gravitaxis, OD600 absorbance, 2 days; at 10 µM; stronger effect = higher value.
A short description of assay [11]: blockers of RIG-like receptor reporter activation – cell-based, Sendai virus stimulus, luciferase, 10K MLSCN set, TLR/RLR signaling modifier project, primary screen (AID 602276;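 active = inhibition at or above 50% at 10 µM; inactive = inhibition below 50%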;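 note: firefly luciferase from ISG56 promoter only with Renilla not read in this screen; 0% = Sendai virus plus DMSO and 100% = medium plus DMSO without virus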). Conditions: HEK293 RL24 IRF3 luciferase reporter, at 10 µM, stronger effect = higher value.
Assay [12] can be described thus: TLR3 IRF3 reporter activation blockers – cell-based, poly I:C stimulus, luciferase, 10K MLSCN set, primary screen (AID 602277;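 active = inhibition of the reporter signal at or above 50%; inactive = inhibition below 50%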). The note with it: HEK293-TLR3 RL24 IRF3 luciferase reporter, at 10 µM, stronger effect = higher value.
The mark [13] stands for this setting: measured here: cell density z-score.
[14] abbreviates: measured here: nuclear c-Myc green intensity z-score.
[15] abbreviates: measured here: nuclear pErk red intensity z-score, stronger effect = higher value.

SMILES strings stand for the structures. Activity calls are given as the source filed them.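 Rule for the calls, unless noted: active = NADPH fluorescence slope more negative than the mean of all samples by about 3 SD, 99.7% confidence; inactive = the rest.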

Dual specificity protein phosphatase 6 (Homo sapiens), sequence (Q16828 whole entry, looked up): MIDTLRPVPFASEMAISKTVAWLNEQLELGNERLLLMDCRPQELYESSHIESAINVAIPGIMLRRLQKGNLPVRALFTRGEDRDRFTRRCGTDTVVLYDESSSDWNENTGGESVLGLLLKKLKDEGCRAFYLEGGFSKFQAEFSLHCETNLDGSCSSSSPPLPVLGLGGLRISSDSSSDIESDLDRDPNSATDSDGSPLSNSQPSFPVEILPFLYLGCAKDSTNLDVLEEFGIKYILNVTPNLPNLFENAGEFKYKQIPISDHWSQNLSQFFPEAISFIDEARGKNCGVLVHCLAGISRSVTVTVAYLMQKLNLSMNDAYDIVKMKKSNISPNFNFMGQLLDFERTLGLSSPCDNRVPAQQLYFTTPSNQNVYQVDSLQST
Alpha-2C adrenergic receptor (Homo sapiens), sequence (P18825 whole entry, looked up): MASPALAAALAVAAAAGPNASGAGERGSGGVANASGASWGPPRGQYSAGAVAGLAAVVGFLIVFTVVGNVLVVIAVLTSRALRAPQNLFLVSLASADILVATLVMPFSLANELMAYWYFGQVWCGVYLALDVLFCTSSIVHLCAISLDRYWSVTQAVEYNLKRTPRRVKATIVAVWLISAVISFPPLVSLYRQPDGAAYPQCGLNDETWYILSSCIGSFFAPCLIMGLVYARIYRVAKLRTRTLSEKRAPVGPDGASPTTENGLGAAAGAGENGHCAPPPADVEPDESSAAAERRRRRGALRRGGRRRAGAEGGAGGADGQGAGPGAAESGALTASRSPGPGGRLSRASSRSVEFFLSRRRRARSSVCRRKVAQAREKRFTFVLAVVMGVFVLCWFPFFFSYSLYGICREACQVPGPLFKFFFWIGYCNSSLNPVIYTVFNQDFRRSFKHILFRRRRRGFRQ
Voltage-gated potassium channel subunit beta-2 (Rattus norvegicus), sequence (P62483 whole entry, looked up): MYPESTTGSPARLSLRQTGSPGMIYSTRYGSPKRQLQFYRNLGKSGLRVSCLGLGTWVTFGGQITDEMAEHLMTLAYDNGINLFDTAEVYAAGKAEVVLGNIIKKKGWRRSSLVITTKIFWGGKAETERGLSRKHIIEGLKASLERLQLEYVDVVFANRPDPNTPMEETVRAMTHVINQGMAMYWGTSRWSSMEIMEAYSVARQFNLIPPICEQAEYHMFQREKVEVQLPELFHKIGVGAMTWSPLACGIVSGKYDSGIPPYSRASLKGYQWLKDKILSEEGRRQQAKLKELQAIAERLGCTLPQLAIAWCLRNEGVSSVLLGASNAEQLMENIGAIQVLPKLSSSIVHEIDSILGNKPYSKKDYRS

`COc1cccc(Cn2c(Oc3ccccc3)nc3c2c(=O)n(C)c(=O)n3C)c1`: the cell count in assay [1] was 373. For the same molecule, the inhibition in assay [1] is -4.8% (inactive); in [3], -67.3% (inactive); in [5] it was 1.04% (inactive); in [10], 8.33% (inactive); in [11], 19.3% (inactive); in assay [12], 10.3% (inactive). Besides, in [2], the inhibition of aggregation is 17.7% (inactive). Further, the nuclei count in assay [2] is 87.9%; in assay [3] it was 150%. Moreover, the results for the z-score in assay [4] (setting [13]), in [4] (setting [14]) and in assay [4] (setting [15]) were -0.332, -0.584 and 0.142, respectively. Also, the fluorescence slope in [6] is -0.369 (inactive). In addition, the NADPH fluorescence slope in assay [7] is -2.2e-05 (inactive). For the same molecule, in [8], the slope was 0.00481 (inactive). Further, the result in [9] was inactive.

As to `CCN(CCCCOC(=O)c1ccc(OC)c(OC)c1)C(C)Cc1ccc(OC)cc1` (configuration not stated), the cell count in [1] turned out to be 635. Further, the inhibition in [1] was -4.8% (inactive); in [3] it was -106% (inactive); in assay [5] it was 9.37% (inactive); in [10] it was 55.2% (active); in assay [11], -44.7% (inactive); in [12] it was 57.4% (active). The inhibition of aggregation in assay [2] was -7.1% (inactive). The nuclei count in assay [2] was 96.1%; in [3] it was 138%. In addition, the results for the z-score in assay [4] (setting [13]), in [4] (setting [14]) and in assay [4] (setting [15]) were 0.515, -0.208 and -0.515, respectively. Further, in assay [6], the fluorescence slope is -0.488 (inactive). In addition, the NADPH fluorescence slope in assay [7] was -7.4e-05 (inactive). In addition, in assay [8], the slope was 0.00442 (inactive). In assay [9], the result was inactive.

With `COC(=O)c1ccc(-c2sc3nc(N4CCOCC4)c4c(c3c2N)CCCC4)o1`, the cell count in assay [1] was found to be 683. Moreover, the inhibition is -7.7% (inactive) in assay [1]; 18.1% (inactive) in assay [3]; 14.4% (inactive) in assay [5]; -6.82% (inactive) in [10]; 13% (inactive) in assay [11]; -14.5% (inactive) in assay [12]. In addition, the inhibition of aggregation in [2] was -43% (inactive). Moreover, the nuclei count in assay [2] was found to be 103%; in assay [3], 126%. Moreover, the values for the z-score in assay [4] (setting [13]), in assay [4] (setting [14]) and in assay [4] (setting [15]) were -0.0797, 0.0278 and 1.68, respectively. Also, the fluorescence slope in [6] was -0.000813 (inactive). Also, the NADPH fluorescence slope in assay [7] was 0 (inactive). Moreover, the slope in assay [8] was 0.0101 (inactive). The result in assay [9] was inactive.

For the molecule `CCN1CCN(c2cc3c(cc2F)c(=O)c(C(=O)O)cn3C2CC2)CC1`, the cell count in assay [1] was determined as 605. The inhibition in assay [1] is 1.1% (inactive); in assay [3] it was -41.3% (inactive); in [5], -5.24% (inactive); in assay [10], -15.2% (inactive); in assay [11], 1.29% (inactive); in [12] it was 31.6% (inactive). In addition, the inhibition of aggregation in [2] was 3.3% (inactive). The nuclei count in [2] came to 97.3%; in assay [3] it was 116%. The z-score in [4] (setting [13]) was determined as 0.332; in [4] (setting [14]), 0.418; in assay [4] (setting [15]), 0.882. Besides, the fluorescence slope in assay [6] is -0.498 (inactive). In addition, the NADPH fluorescence slope in assay [7] is 1.7e-06 (inactive). Besides, the slope in [8] was 0.0049 (inactive). Besides, in assay [9], the molecule was called inactive.

On to `CCCCOc1ccc(OCCCN2CCOCC2)cc1`, for which the cell count in [1] amounted to 589. Further, the inhibition in [1] was 6% (inactive); in [3] it was -52.4% (inactive); in [5] it was 1.38% (inactive); in [10], 159% (active); in [11], -7.75% (inactive); in assay [12], -40.7% (inactive). Moreover, in [2], the inhibition of aggregation is 7.5% (inactive). The figures for the nuclei count in [2] and in assay [3] were 94.3% and 117%, respectively. The z-score was -0.745 in [4] (setting [13]), -1.16 in assay [4] (setting [14]) and 3.07 in assay [4] (setting [15]). Besides, in assay [6], the fluorescence slope is -0.49 (inactive). In addition, the NADPH fluorescence slope in [7] is -5.2e-05 (inactive). For the same molecule, in [8], the slope was 0.00401 (inactive). The call in assay [9] was inactive.

In the case of `CC1(C)Cc2c(sc3c2C2=NCCN2C=N3)CO1`, the cell count in assay [1] was found to be 624. Also, the inhibition in [1] is -7% (inactive); in assay [3] it was -54.1% (inactive); in [5] it was -2.69% (inactive); in assay [10] it was 63.1% (active); in assay [11], -17.5% (inactive); in [12] it was -3.31% (inactive). For the same molecule, the inhibition of aggregation in assay [2] is 4.2% (inactive). The nuclei count in assay [2] was found to be 124%; in assay [3] it was 139%. Further, the z-score in [4] (setting [13]) is -0.0476; in assay [4] (setting [14]), 0.11; in assay [4] (setting [15]), -0.119. The fluorescence slope in assay [6] is -0.328 (inactive). In assay [7], the NADPH fluorescence slope was -8.5e-06 (inactive). In addition, the slope in assay [8] was 0.00463 (inactive). Moreover, the outcome in [9] was inactive.
